# Data as given in PubChem BioAssay (NCATS).
# Results filed as inconclusive are left out. Calls of active or inactive are those of the source. Calls come from the whole dose curve; as a rule, active = well fitted inhibition curve with a large enough effect; inconclusive = small, poorly fitted or top-dose-only effect; inactive = flat fitted curve, though single readings scatter.
# Test: P-glycoprotein substrates identified in KB-8-5-11 adenocarcinoma cell line, qHTS therapeutic library screen (AID 1346987); note: nearly all actives have a fitted effect of over 65% in size
# Conditions: KB-8-5-11 (P-gp overexpressing) viability, CellTiter-Glo, 72 h; series mostly up to 44.5 µM
# Summary of the method: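 P-gp-mediated resistance screen: KB-8-5-11 cells treated 72 h with compounds in dose-response. CellTiter-Glo viability.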
# % is set by controls: 0 for no effect and ±100 for the full control effect; potency is the fitted concentration of half-maximal effect.
Structure (SMILES),Potency,"activity change, negative = cytotoxicity"
CC(=O)OC1CCC2(C)C(CCC3(C)C2CC=C2C4C(C)C(C)CCC4(C)CCC23C)C1(C)C(=O)O (stereo not drawn),inactive,–
CCC(C)C(=O)O[C@H]1[C@H](O)[C@@]2(COC(C)=O)C(CC1(C)C)C1=CCC3[C@@]4(C)CC[C@H](O[C@@H]5O[C@H](C(=O)O)[C@@H](O)[C@H](O)[C@H]5O)[C@@](C)(CO)C4CC[C@@]3(C)[C@]1(C)C[C@@H]2O (stereo partly drawn),–,-11.3% [at 9.29 µM] (inactive)
O=C(NC1(c2ccccc2)CC1)c1c(CN2CCC(N3CCCCC3)CC2)c(-c2cccc(C(F)(F)F)c2)nc2cc(Br)ccc12,23.1 µM (active),–
